Most compounds without a hit are left out; they make up all but 1.3% or so of the library.
BRCA1 expr up – activators of BRCA1 expression; MCF7-BRCA1-FFLuc reporter, luminescence, 48 h; response scale: scaled: vehicle 0%, 10 µM genistein 100%; Potency, µM (titrated, usually from 46.1 µM), for the others: top-dose activation, most hits filed as activators; 380,000 tested, 1.1% active; AID 624202; further: potency means the concentration at half of the fitted maximal effect; nearly all actives have a fitted effect of over 80% in size
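Activators of BRCA1 expression were detected as increased firefly luciferase luminescence in engineered MCF7 cells after 48 h compound incubation. Signals were scaled to genistein 10 microM as full activation.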
Mito fusion yeast – inhibitors of mitochondrial division or activators of mitochondrial fusion; 320,000 tested, 0.23% active; Potency, µM (titrated, usually from 46.1 µM), inactives show at the highest dose growth rescue (activation), usual class: activators; S. cerevisiae fusion-defective mutant growth rescue, CellTiterGlo 48 h; further: potency means the concentration at half of the fitted maximal effect; % of control where 0% means no effect; nearly all actives have a fitted effect of over 45% in size
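Temperature-sensitive fusion-defective S. cerevisiae (e.g. fzo1-1, mgm1-5) were grown with compound in YPEG medium (3% ethanol, 3% glycerol) for 48 hours at 37C. Growth rescue was measured as viability by CellTiterGlo luminescence after 10 minutes at ambient.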
TCR activator – activates T cell receptor signaling | primary human leukocytes, anti-CD3, IL-2 HTRF, 48 h | Potency, µM (highest dose often 9.22 µM), for inactives: at the highest dose activation of IL-2 secretion, actives largely listed as activators | 330,000 tested, under 10 active | AID 504894; further: % of control where 0% means no effect
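1) Mix primary human leukocytes, a-CD3 beads and compound. 2) Incubate 48 hr. 3) Add HTRF IL-2 reagents (a-IL-2-K, a-IL-2-d2).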
p53 reactivation – restores transcriptional activity of mutant p53 | Potency, µM (top dose mostly 92.2 µM), inactives show top-dose activity change, positive = activation, most hits filed as activators | H1299 p53-A138V BP100-luciferase reporter, luminescence, 24 h | 320,000 tested, 0.063% active; further: potency means the concentration at half of the fitted maximal effect; % of control where 0% means no effect; nearly all actives have a fitted effect of over 45% in size
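H1299 (p53-null), stable ts p53-A138V + BP100-Luc; 1000 cells/well, Opti-MEM/10% FBS; cpd 4 pt, 1:5; 24 h, 37 deg C, 5% CO2; detection reagent 10 min RT; luminescence.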
IL-2 act – IL-2 activation. IL-2 activation reporter assay, cell-based qHTS; stimulated with anti-CD3/CD4/CD28 beads; in transgenic mouse T cells. activation, % (series mostly up to about 46 µM). 360,000 tested, 0.065% active. AID 652025; in the data active means activation above about 50%; inconclusive means mostly about 30% to 49%; further: 0% is about no effect
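EGFP and DsRed fluorescence is measured by plate cytometry in unstimulated transgenic mouse T cells exposed to compound for 60 minutes, then stimulated 18 hours at 37 degrees C with anti-CD3/anti-CD4 beads plus anti-CD28.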
The depositor's hits bear a star; ? = inconclusive; / = not tested or not shown; [ ] = remark or other dose. Unless noted, the call rests on the fitted dose curve; in most records, active means well fitted curve in the direction sought with a large enough effect; inconclusive means small, poorly fitted or top-dose-only effect, or another doubt; inactive means no such curve, though single readings can be large; an effect the other way counts as inactive or inconclusive.

SMILES	BRCA1 expr up	Mito fusion yeast	TCR activator	p53 reactivation	IL-2 act
O=C(Nc1ccc2nn(-c3ccccc3)nc2c1)c1cccs1	4.5µM*	-2%	10%	4%	-1
S=C(NCc1ccccn1)Nc1ccccc1Cl	50%	-10%	-9%[46.1 µM]	3%	-1
CN(C)c1ccc(/C=C/c2cc(/C=C/c3ccc(N(C)C)cc3)c3ccccc3n2)cc1	-4%	/	/	/	/
N#C/C(=C/c1ccc(N2CCCCC2)o1)C(=O)Nc1ccc2ccccc2c1	40%	21%	1%[46.1 µM]	26%	-4
Cc1cccnc1Nc1nc(-c2ccc(O)cc2)cs1	4.5µM*	9%	0%	?	-2
O=C(c1cc(COc2ccc(F)cc2Cl)on1)N1CCCCCC1	?	-1%	0%	15%	0
CCC(C)(C)C(=O)Nc1nnc(CCc2ccccc2)s1	8.9µM*	-11%	0%	18%	-3
CCOc1ccc(-c2ccc(SCC(=O)NCC3CCCO3)nn2)cc1 (stereo not given)	4µM*	-4%	1%	15%	0
NC(=O)C1CCCN(C(=O)c2ccc(-c3cccc(Cl)c3Cl)o2)C1 (stereo not given)	?	-12%	1%	?	-2
N#Cc1cnc2nc(SCc3ccccc3)nn2c1	3.5µM*	9%	-4%	?	-1
O=c1c2sccc2nc(SCc2cc(=O)n3cc(Br)ccc3n2)n1Cc1ccccn1	6.3µM*	5%	3%	-1%	3
Cc1nc(N)sc1N=Nc1ccccc1C(F)(F)F	7.1µM*	6%	5%	?	0
O=C(CCCc1ccccc1)NC12CC3CC(CC(C3)C1)C2	2.8µM*	5%	-2%	/	-1
CCCNC(=O)c1ccc(Cn2cc(-c3ccc(OC)cc3)nc2C(C)N)cc1 (stereo not given)	11µM*	-6%	7%	18%	1
O=C(Nc1cccc([N+](=O)[O-])c1)C(=O)N1CCCCC1	4.5µM*	-7%	-3%	9%	1
O=C(CCc1nnc(-c2ccsc2)o1)N1CCc2c(Cl)cccc2C1	11µM*	9%	-6%	4%	-2
COc1ccc([C@H]2Cc3cc(O)cc(O)c3C(=O)O2)cc1O	10µM*	/	0%	9%	1
O=C(c1ccccc1)C(I)(I)N1CCOCC1	14%	/	/	/	/
CCc1ccc(S(=O)(=O)N(C(C)=O)c2ccc3oc4c(c3c2)CCCC4)cc1	1%	/	/	/	/
COc1ccc(C(=O)Cc2cc(OC)c(OC)cc2[N+](=O)[O-])cc1	11µM*	-2%	4%	7%	-2
Cc1ccc2c(c1)c1c3n2CCN(C(=O)c2ccc(C(F)(F)F)cc2)C3CCC1 (stereo not given)	-22%	/	/	/	/
Cc1ccc2oc(=O)c(/C=C(\O)c3ccccc3)nc2c1	7.1µM*	-15%	2%	?	-1
O=C(NCCc1ccccc1)Nc1ccc(Cl)cc1	5µM*	3%	-8%[46.1 µM]	?	0
CN(c1ccc(C(=O)Nc2ccc3c(c2)OCO3)cc1)S(C)(=O)=O	6.3µM*	-8%	7%	18%	1
O=[N+]([O-])c1cccc(/C=N/Nc2ccccn2)c1	28%	0%	-1%	1%	1
SMILES	BRCA1 expr up	Mito fusion yeast	TCR activator	p53 reactivation	IL-2 act
O=c1[nH]c(=S)c2[nH]cnc2[nH]1	6%	/	/	/	/
Cn1c(SCC(=O)c2ccccc2)nnc1-c1ccncc1	22%	-2%	-1%	5%	-2
CC(C)(C)C(=O)Nc1ccc2nc(SCC(=O)N3CCc4ccccc43)sc2c1	-25%	/	/	/	/
CCNc1oc(COc2cccc(C)c2)nc1C#N	11µM*	5%	0%	?	0
COc1ccccc1CNC(=O)CSc1ccsc1[N+](=O)[O-]	13µM*	-6%	3%	?	0
COc1cccc(C(=O)O/N=C(\N)c2ccncc2)c1	10µM*	-1%	/	2%	-2
N#Cc1c(N)nc2c(c1N)CC(COc1ccccc1)O2 (stereo not given)	11µM*	-2%	1%	?	-2
CCCCNC(=O)c1ccc2c(OCC)n(CCCC)nc2c1	-1%	-5%	-3%	-4%	3
COc1ccc(-n2ncc3c(NCc4cccnc4)ncnc32)cc1	89%	2%	-1%	?	-1
CSc1ccc(-c2nnn(Cc3ccc(C)cc3)n2)cc1	10µM*	7%	1%	?	-1
Fc1cccc(Cn2ccc(-c3ccc4c(c3)OCO4)n2)c1	10µM*	1%	2%	?	0
O=C(CSc1nnc(-c2ccccc2Cl)o1)N1CCCC1	7.1µM*	12%	0%	?	0
O=c1c2ccccc2nnn1COc1ccc(F)cc1Cl	6%	2%	5%	?	1
Cc1cc(NC(=O)Nc2ccc3c(ccn3C)c2)sn1	10µM*	?	1%	/	0
Nc1nc(NCc2cccc(Cl)c2)c2[nH]cnc2n1	-10%	/	/	/	/
O=c1cc(-c2ccc3c(c2)OCO3)oc2ccccc12	34%	3%	27%	?	0
CN(C)c1ccc(/C=C2\C(Cl)=Cc3ccccc32)cc1	76%	/	/	/	/
Cc1ccc(CNC(=O)CCc2nnc3n(C)c(=O)c4sccc4n23)cc1	18%	/	/	/	/
Cc1cccn2cc(CNc3ccccc3)nc12	14µM*	-8%	4%	?	-3
O=C1c2ccccc2CN1c1ccccc1	6.3µM*	-3%	8%	8%	-1
CC(=O)NC(Cc1ccc(O)cc1)C(=O)NCC(N)C(=O)c1ccccc1 (stereo not given)	29%	/	/	/	/
Cc1ccc(SC/C(O)=C(\C#N)c2nc3ccccc3n2C)cc1	13µM*	6%	-2%	24%	8
CC(=O)NC1CCCC1C#N (stereo not given)	5%	/	/	/	/
COc1ccc(-n2c(C)nn(C)c2=O)cc1	-33%	0%	4%	-6%	3
COC(=O)C(Cc1ccc(OC(=O)c2ccc(C(F)(F)F)cc2)cc1)N1Cc2ccccc2C1=O (stereo not given)	11µM*	-1%	-1%	?	-3
SMILES	BRCA1 expr up	Mito fusion yeast	TCR activator	p53 reactivation	IL-2 act
N#CN=c1snc(-c2ccccc2Cl)n1-c1ccc(F)cc1	-66%	/	/	/	/
CC/C(O)=C1\C(=O)CC(C)(C)CC1=Nc1ccccc1C	0%	11µM*	-1%[46.1 µM]	21%	-1
COc1cccc(C(=O)NC(=O)Nc2cc(C)on2)c1	7.9µM*	2%	6%	6%	-1
COc1ccc2cc(-c3ccon3)ccc2c1	10µM*	-1%	-5%	23%	1
O=C(Cn1c(-c2cccs2)cc2cc(F)ccc21)NCCc1ccc(Cl)cc1	-25%	/	/	/	/
CCCn1nnc2ccccc2c1=O	8%	-3%	12%	3%	-3
Clc1ccc(Cl)c2sc(N3CCOCC3)nc12	0%	/	-4%	/	1
CCOC(=O)c1sc(-c2ccc(Br)cc2)cc1N	7.1µM*	14%	/	10%	-1
O=C(Cc1ccc([N+](=O)[O-])cc1)c1ccc(O)cc1O	10µM*	0%	0%	13%	1
Clc1ccc(CNc2ncnc3nc[nH]c23)cc1	0%	/	/	/	/
